In PubChem BioAssay (NCATS):
Inconclusive results are not listed. Entries that show only a call come without a potency. Activity calls are given as the source filed them. Calls come from the whole dose curve; as a rule, active = well fitted inhibition curve with a large enough effect; inconclusive = small, poorly fitted or top-dose-only effect; inactive = no such curve, though single readings can be large or run the other way.

Tested on: not listed separately
Assay: Primary qHTS for small molecule stabilizers of the endoplasmic reticulum resident proteome: Secreted ER Calcium Modulated Protein (SERCaMP) assay (AID 1508630)
Settings: SH-SY5Y GLuc-SERCaMP (Gaussia luciferase released on ER calcium loss) secretion, thapsigargin, luminescence; series mostly up to 38.4 µM
Outline: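 The SH-SY5Y reporter protocol was run at 3 concentrations up to 38.3 uM (primary) or 11 concentrations (follow-up): 16 h compound, 100 nM thapsigargin for 4 h, then extracellular luciferase luminescence.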

| SMILES | Potency |
| --- | --- |
| CCCCOc1cc(CC2CNC(=O)N2)ccc1OC (stereo unspecified) | inactive |
| NCCCCN=C(N)N | inactive |
| CSC(=N)N | inactive |
| Nc1ccc(CCNc2ncnc3c2ncn3C2OC(CO)C(O)C2O)cc1 (stereo unspecified) | inactive |
| Cn1c(=O)c2c(nc(/C=C/c3cccc(Cl)c3)n2C)n(C)c1=O | inactive |
| O=c1ccc2c(OCCCCc3ccccc3)c3ccoc3cc2o1 | inactive |
| CC(C)C[C@H](NC(=O)C1OC1C(=O)O)C(=O)NCCCCN=C(N)N (stereo partly specified) | inactive |
| C=CC[C@H](N)C(=O)O | inactive |
| C[C@H]1CC2C3CCC4=CC(=O)C=C[C@]4(C)[C@@]3(Cl)[C@@H](O)C[C@]2(C)[C@@]1(O)C(=O)CO (stereo partly specified) | inactive |
| CCCn1c(=O)c2[nH]c(-c3ccc(S(=O)(=O)O)cc3)nc2n(CCC)c1=O | inactive |
| Cc1nc2n(c(=O)c1CCN1CCC(c3noc4cc(F)ccc34)CC1)CCCC2O (stereo unspecified) | inactive |
| CC(C)(C)c1ccc(/C=C/C(=O)Nc2ccc3c(c2)OCCO3)cc1 | inactive |
| NCCCNCCCCNCCCN | inactive |
| CC[N+](CC)(CC)CC(=O)Nc1c(C)cccc1C | inactive |
| NCC(O)(CS(=O)(=O)O)c1ccc(Cl)cc1 (stereo unspecified) | inactive |
| O=c1[nH]ccc2c(O)cccc12 | inactive |
| COCc1nc2c([nH]1)c(=O)n(C)c(=O)n2CC(C)C | inactive |
| CCC(=O)N1CCN(C(=O)c2ccccc2)CC1 | inactive |
| COC(=O)C1=C(C)NC(C)=C([N+](=O)[O-])C1c1ccccc1C(F)(F)F (stereo unspecified) | inactive |

| SMILES | Potency |
| --- | --- |
| CCC1(O)CC2CN(CCc3c([nH]c4ccccc34)[C@@](C(=O)OC)(c3cc4c(cc3OC)N(C=O)C3[C@]45CCN4CC=C[C@@](CC)([C@@H](OC(C)=O)[C@]3(O)C(=O)OC)[C@H]45)C2)C1 (stereo partly specified) | inactive |
| O=c1onc2n1-c1cc(Br)ccc1OC2 | inactive |
| O=C(O)c1ccccc1Nc1ccccc1 | inactive |
| Cc1cc2c(cc1Cl)N(C(=O)Nc1ccnc3ccccc13)CC2 | inactive |
| CC(=O)NCCc1c[nH]c2ccc(O)cc12 | inactive |
| CC(=O)/C(C)=N/O | inactive |
| O=c1[nH]c2ccccc2c2ccccc12 | inactive |
| CCCCCCC(=O)OC1CC(C)(C)NC(C)(C)C1 | inactive |
| Cn1cc(C(F)(F)F)nc1-c1ccc(OCC(O)CNCCOc2ccc(O)c(C(N)=O)c2)cc1 (stereo unspecified) | inactive |
| CN1CC(O)C(O)C(O)C1CO (stereo unspecified) | inactive |
| CCN(CC)CCOC(=O)c1cc(Cl)c(N)cc1OC | inactive |
| CN(C)C(=O)/N=N/C(=O)N(C)C | inactive |
| CC[C@@H]1Cc2cc(O)ccc2C2=C1c1ccc(O)cc1C[C@H]2CC | inactive |
| O=C(O)c1cc2cc(F)ccc2[nH]1 | inactive |
| CC(=O)NNC(=O)N1Cc2ccccc2Oc2ccc(Cl)cc21 | inactive |
| CC(=O)[C@H]1CCC2C3CC=C4C[C@@H](OS(=O)(=O)O)CC[C@]4(C)C3CC[C@@]21C (stereo partly specified) | inactive |
| CC1CCN=C(N)S1 (stereo unspecified) | inactive |
| C=C(C)C1CC=C(C(=O)O)CC1 (stereo unspecified) | inactive |
| COc1cc(C(O)C(=O)O)ccc1O (stereo unspecified) | inactive |

Target: Papain (Carica papaya) (UniProt P00784)
Assay: Primary qHTS assay for inhibitors of the protease papain (AID 1645873);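 note: papain turnover of Z-FR-AMC read as the AMC fluorescence gain over 10 min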; note: potency is the fitted concentration of half-maximal effect
Settings: papain Z-FR-AMC cleavage, AMC fluorescence; series mostly up to 49.8 µM

Sequence of Papain (Carica papaya) (P00784 whole entry, looked up): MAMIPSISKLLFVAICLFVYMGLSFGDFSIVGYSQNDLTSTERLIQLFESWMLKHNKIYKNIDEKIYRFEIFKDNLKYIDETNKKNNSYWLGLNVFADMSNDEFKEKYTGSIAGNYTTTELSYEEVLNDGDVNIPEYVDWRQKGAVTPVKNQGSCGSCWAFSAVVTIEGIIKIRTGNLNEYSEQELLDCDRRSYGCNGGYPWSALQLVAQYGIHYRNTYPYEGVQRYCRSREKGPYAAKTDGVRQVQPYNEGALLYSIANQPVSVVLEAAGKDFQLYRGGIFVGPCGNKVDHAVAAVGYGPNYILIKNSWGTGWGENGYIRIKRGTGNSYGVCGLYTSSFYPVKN

| SMILES | Potency |
| --- | --- |
| CCCCOc1cc(CC2CNC(=O)N2)ccc1OC (stereo unspecified) | inactive |
| NCCCCN=C(N)N | inactive |
| CSC(=N)N | inactive |
| Nc1ccc(CCNc2ncnc3c2ncn3C2OC(CO)C(O)C2O)cc1 (stereo unspecified) | inactive |
| Cn1c(=O)c2c(nc(/C=C/c3cccc(Cl)c3)n2C)n(C)c1=O | 3.55 µM (active) |
| O=c1ccc2c(OCCCCc3ccccc3)c3ccoc3cc2o1 | inactive |
| CC(C)C[C@H](NC(=O)C1OC1C(=O)O)C(=O)NCCCCN=C(N)N (stereo partly specified) | inactive |
| C=CC[C@H](N)C(=O)O | inactive |
| C[C@H]1CC2C3CCC4=CC(=O)C=C[C@]4(C)[C@@]3(Cl)[C@@H](O)C[C@]2(C)[C@@]1(O)C(=O)CO (stereo partly specified) | inactive |
| CCCn1c(=O)c2[nH]c(-c3ccc(S(=O)(=O)O)cc3)nc2n(CCC)c1=O | 25.1 µM (active) |
| Cc1nc2n(c(=O)c1CCN1CCC(c3noc4cc(F)ccc34)CC1)CCCC2O (stereo unspecified) | inactive |
| CC(C)(C)c1ccc(/C=C/C(=O)Nc2ccc3c(c2)OCCO3)cc1 | inactive |
| NCCCNCCCCNCCCN | inactive |
| CC[N+](CC)(CC)CC(=O)Nc1c(C)cccc1C | inactive |
| NCC(O)(CS(=O)(=O)O)c1ccc(Cl)cc1 (stereo unspecified) | inactive |
| O=c1[nH]ccc2c(O)cccc12 | inactive |
| COCc1nc2c([nH]1)c(=O)n(C)c(=O)n2CC(C)C | inactive |
| CCC(=O)N1CCN(C(=O)c2ccccc2)CC1 | inactive |
| COC(=O)C1=C(C)NC(C)=C([N+](=O)[O-])C1c1ccccc1C(F)(F)F (stereo unspecified) | inactive |

| SMILES | Potency |
| --- | --- |
| CCC1(O)CC2CN(CCc3c([nH]c4ccccc34)[C@@](C(=O)OC)(c3cc4c(cc3OC)N(C=O)C3[C@]45CCN4CC=C[C@@](CC)([C@@H](OC(C)=O)[C@]3(O)C(=O)OC)[C@H]45)C2)C1 (stereo partly specified) | inactive |
| O=c1onc2n1-c1cc(Br)ccc1OC2 | inactive |
| O=C(O)c1ccccc1Nc1ccccc1 | inactive |
| Cc1cc2c(cc1Cl)N(C(=O)Nc1ccnc3ccccc13)CC2 | inactive |
| CC(=O)NCCc1c[nH]c2ccc(O)cc12 | inactive |
| CC(=O)/C(C)=N/O | 2 µM (active) |
| O=c1[nH]c2ccccc2c2ccccc12 | inactive |
| CCCCCCC(=O)OC1CC(C)(C)NC(C)(C)C1 | inactive |
| Cn1cc(C(F)(F)F)nc1-c1ccc(OCC(O)CNCCOc2ccc(O)c(C(N)=O)c2)cc1 (stereo unspecified) | inactive |
| CN1CC(O)C(O)C(O)C1CO (stereo unspecified) | inactive |
| CCN(CC)CCOC(=O)c1cc(Cl)c(N)cc1OC | inactive |
| CN(C)C(=O)/N=N/C(=O)N(C)C | inactive |
| CC[C@@H]1Cc2cc(O)ccc2C2=C1c1ccc(O)cc1C[C@H]2CC | 5.01 µM (active) |
| O=C(O)c1cc2cc(F)ccc2[nH]1 | inactive |
| CC(=O)NNC(=O)N1Cc2ccccc2Oc2ccc(Cl)cc21 | inactive |
| CC(=O)[C@H]1CCC2C3CC=C4C[C@@H](OS(=O)(=O)O)CC[C@]4(C)C3CC[C@@]21C (stereo partly specified) | 28.2 µM (active) |
| CC1CCN=C(N)S1 (stereo unspecified) | inactive |
| C=C(C)C1CC=C(C(=O)O)CC1 (stereo unspecified) | inactive |
| COc1cc(C(O)C(=O)O)ccc1O (stereo unspecified) | inactive |
